Measured values: PubChem BioAssay (Tox21)
Records with an inconclusive call do not appear. Active and inactive are the calls of the source. Unless noted, the call rests on the fitted dose curve; in most records, active means well fitted curve in the direction sought with a large enough effect in the repeat runs; inconclusive means weak or mixed curves; inactive means no such curve, though single readings can be large; an effect the other way counts as inactive or inconclusive.

Legend:
[1] = qHTS assay for small molecules that induce genotoxicity in human embryonic kidney cells expressing luciferase-tagged ATAD5 (AID 651632); further: on the % scale 0 is the no-effect control and ±100 the full control effect; nearly all actives have a fitted effect of over 15% in size
How it was run: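 Luminescent reporter readout, HEK293T ATAD5-luc line: 16 hr drug exposure (37C, 5% CO2) followed by Amplite, 30 min RT.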

[2] = qHTS assay for small molecule agonists of the p53 signaling pathway - cell viability (AID 651633; calls by dose curve;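 further: p53RE-bla HCT reporter cells with a stable beta-lactamase p53 reporter; series mostly up to about 83 µM; on the % scale 0 is the no-effect control and ±100 the full control effect; nearly all actives have a fitted effect of over 30% in size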)
How it was run: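 p53RE-bla cells, seeded at 4,000 per well and rested 5 h at 37 C/5% CO2, received compounds in DMSO for 16 h at 37 C. CellTiter-Glo was then added, and luminescence was read after 30 min at room temperature to gauge cytotoxicity.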

[3] = qHTS assay for small molecules that induce genotoxicity in human embryonic kidney cells expressing luciferase-tagged ATAD5 - cell viability (AID 651634; calls by dose curve; further: on the % scale 0 is the no-effect control and ±100 the full control effect; nearly all actives have a fitted effect of over 25% in size)
How it was run: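 Viability read: CellTiter-Fluor fluorescence, 30 min at 37C. Cells: HEK293T, luciferase-tagged ATAD5. Exposure: 15.5 hr, 37C, 5% CO2, compound or DMSO vehicle.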

[4] = qHTS assay for small molecule disruptors of the mitochondrial membrane potential - cell viability (AID 720634; calls by dose curve;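 further: human HepG2 liver cancer cells; series mostly up to about 83 µM; on the % scale 0 is the no-effect control and ±100 the full control effect; nearly all actives have a fitted effect of over 20% in size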)
How it was run: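 HepG2, 1 hr compound, 37 C. ATP luminescence via CellTiter-Glo, 30 min RT, same well as m-MPI.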

[5] = qHTS assay to test for compound auto fluorescence at 590 nm (red) in HepG2 cells (AID 720674); further: on the % scale 0 is the no-effect control and ±100 the full control effect
How it was run: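 Compound auto-fluorescence is scored relative to Rose Bengal sodium, measured at 540/590 nm in live HepG2 cultures after 1 hr compound contact (37 C, 5% CO2).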

[6] = qHTS assay to test for compound auto fluorescence at 460 nm (blue) in HEK293 cells (AID 720678); further: on the % scale 0 is the no-effect control and ±100 the full control effect
How it was run: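 Triamterene serves as the blue fluorophore standard. Compound signal at 405/460 nm is read in HEK293 wells (2,000 cells, 10% dialyzed FBS) after overnight treatment at 37C.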

[7] = qHTS assay to test for compound auto fluorescence at 590 nm (red) in HEK293 cells (AID 720679); further: on the % scale 0 is the no-effect control and ±100 the full control effect
How it was run: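 We plated HEK293 cells in 10% dialyzed FBS medium, let them adhere for 4-5 hr, then added 23 nL compound. Overnight at 37C and 5% CO2 preceded fluorescence measurement at 540/590nm.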

[8] = qHTS assay to test for compound auto fluorescence at 535 nm (green) in HEK293 cells (AID 720680); further: on the % scale 0 is the no-effect control and ±100 the full control effect
[9] = qHTS assay to test for compound auto fluorescence at 460 nm (blue) in HEK293 cell free culture (AID 720681); further: on the % scale 0 is the no-effect control and ±100 the full control effect
How it was run: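 Test compounds were pinned into cell-free culture medium (DMEM with 10% FBS) and fluorescence was read directly at Ex/Em 405/460 nm. Signals were expressed as fluorescence equivalents of triamterene, with DMSO vehicle as control.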

[10] = qHTS assay to test for compound auto fluorescence at 535 nm (green) in HEK293 cell free culture (AID 720682); further: on the % scale 0 is the no-effect control and ±100 the full control effect
How it was run: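 Using fluorescein as calibrant, autofluorescence was quantified at 485/535 nm in cell-free DMEM containing 10% FBS after pintool addition of compound or vehicle.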

[11] = qHTS assay to test for compound auto fluorescence at 590 nm (red) in HEK293 cell free culture (AID 720683); further: on the % scale 0 is the no-effect control and ±100 the full control effect
How it was run: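 Tox21 10K library compounds were pinned into cell-free DMEM with 10% FBS and fluorescence was read at excitation 540 nm. Activity is expressed as Rose Bengal sodium equivalency.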

[12] = qHTS assay to test for compound auto fluorescence at 590 nm (red) in HepG2 cell free culture (AID 720684); further: on the % scale 0 is the no-effect control and ±100 the full control effect
How it was run: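 Measured in medium alone (MEM containing 10% FBS) following pintool addition of compound; emission at 590 nm with 540 nm excitation, referenced to Rose Bengal sodium.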

[13] = qHTS assay to test for compound auto fluorescence at 460 nm (blue) in HepG2 cell free culture (AID 720685); further: on the % scale 0 is the no-effect control and ±100 the full control effect
How it was run: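 Compound (23 nL) or DMSO pinned into cell-free MEM with 10% FBS; blue fluorescence read at 405/460 nm excitation/emission, expressed as auto-fluorescence equivalency to triamterene.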

[14] = qHTS assay to test for compound auto fluorescence at 535 nm (green) in HepG2 cell free culture (AID 720686); further: on the % scale 0 is the no-effect control and ±100 the full control effect
[15] = qHTS assay to test for compound auto fluorescence at 460 nm (blue) in HepG2 cells (AID 720687); further: on the % scale 0 is the no-effect control and ±100 the full control effect
How it was run: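 Cells (2,000/well in MEM with 10% FBS) attached overnight at 37 C, then were exposed to compound or DMSO for 1 hr at 37 C, 5% CO2. Fluorescence read at Ex/Em 405/460 nm, expressed as triamterene-equivalent signal.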

[16] = target: Glucocorticoid receptor (Homo sapiens) (UniProt P04150); experiment: qHTS assay to identify small molecule agonists of the glucocorticoid receptor (GR) signaling pathway (AID 720691; active means well fitted activation curve with a large enough effect in the signal ratio in the repeat runs, not every such curve was filed as active; the % refers to the signal ratio; further: on the % scale 0 is the no-effect control and ±100 the full control effect)
How it was run: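 qHTS in GR-bla HeLa cells: 4 h settling at 37 C/5% CO2, 18 h compound incubation at 37 C, 2 h LiveBLAzer B/G FRET substrate at room temperature, fluorescence intensity measured.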

[17] = target: Glucocorticoid receptor (Homo sapiens) (UniProt P04150); experiment: qHTS assay to identify small molecule antagonists of the glucocorticoid receptor (GR) signaling pathway (AID 720692; active means well fitted inhibition curve with a large enough effect in the signal ratio in the repeat runs, not every such curve was filed as active; the % refers to the signal ratio; further: on the % scale 0 is the no-effect control and ±100 the full control effect)
How it was run: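 Inhibition of glucocorticoid signalling is measured in HeLa cells with a GRE-controlled beta-lactamase reporter; cells are co-treated with compound and 5 nM dexamethasone (final) for 18 h before FRET substrate readout.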

[18] = qHTS assay to test for compound auto fluorescence at 535 nm (green) in HepG2 cells (AID 720675); further: on the % scale 0 is the no-effect control and ±100 the full control effect
[19] = qHTS assay for small molecule disruptors of the mitochondrial membrane potential (AID 720635); further: potency means the concentration at half of the fitted maximal effect
How it was run: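 HepG2 cells (2,000/well) attached overnight at 37C, then took compound for 1 hr at 37C, 5% CO2. Mito-MPS dye was added for 30 min; fluorescence was read at 490/535 nm (monomers) and 540/590 nm (aggregates).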

Sequence of Glucocorticoid receptor (Homo sapiens) (P04150 whole entry, looked up): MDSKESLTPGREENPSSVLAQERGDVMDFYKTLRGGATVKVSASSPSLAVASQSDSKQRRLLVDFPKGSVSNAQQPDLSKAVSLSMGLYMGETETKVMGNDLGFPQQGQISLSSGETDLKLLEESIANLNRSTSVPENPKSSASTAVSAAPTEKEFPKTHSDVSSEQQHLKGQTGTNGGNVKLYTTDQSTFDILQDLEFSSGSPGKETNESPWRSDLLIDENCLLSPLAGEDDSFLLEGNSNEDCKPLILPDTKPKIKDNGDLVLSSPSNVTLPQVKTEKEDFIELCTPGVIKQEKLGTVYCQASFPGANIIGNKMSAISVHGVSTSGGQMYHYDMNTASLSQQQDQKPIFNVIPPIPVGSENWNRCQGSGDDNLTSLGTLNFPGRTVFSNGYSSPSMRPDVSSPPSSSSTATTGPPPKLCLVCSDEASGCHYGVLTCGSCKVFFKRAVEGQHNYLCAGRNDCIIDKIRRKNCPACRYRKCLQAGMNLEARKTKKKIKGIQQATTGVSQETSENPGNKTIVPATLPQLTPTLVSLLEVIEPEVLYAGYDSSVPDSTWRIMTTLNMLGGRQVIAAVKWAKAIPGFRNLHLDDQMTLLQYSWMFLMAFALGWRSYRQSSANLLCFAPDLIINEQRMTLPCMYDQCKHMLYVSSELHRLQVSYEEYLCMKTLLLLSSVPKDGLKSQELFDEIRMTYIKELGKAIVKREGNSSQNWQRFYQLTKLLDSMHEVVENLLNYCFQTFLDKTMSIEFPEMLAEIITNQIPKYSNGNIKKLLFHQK

CC(C)(C)c1ccc(-c2ccc(C(C)(C)C)cc2)cc1
inactive: Potency [1] | Potency [2] | Potency [3] | outcome [4] | outcome [5] | outcome [6] | outcome [7] | outcome [8] | outcome [9] | outcome [10] | outcome [11] | outcome [12] | outcome [13] | outcome [14] | outcome [15] | Potency [16] | Potency [17]

NC(N)=NCCN1CCCCCCC1
inactive: Potency [1] | Potency [3] | outcome [4] | fluorescence, relative to Rose Bengal [5] 0.248% [at 18.6 µM] | fluorescence, % of fluorescein control [18] 0.0444% [at 18.6 µM] | fluorescence, % of fluorescein [8] -0.017% [at 18.6 µM] | fluorescence, % of fluorescent control [9] -0.0671% [at 18.6 µM] | activity change [10] 0.0837% [at 18.6 µM] | fluorescence, % of fluorescent control [11] -0.0086% [at 18.6 µM] | fluorescence, % of fluorescent control [13] 0.0071% [at 18.6 µM] | fluorescence, % of fluorescein control [14] 0.0218% [at 18.6 µM] | fluorescence, % of fluorescent control [15] -0.0842% [at 18.6 µM] | Potency [16] | Potency [17]

CNC(=O)Nc1ccc(Cl)c(Cl)c1
inactive: Potency [1] | Potency [2] | Potency [3] | outcome [18] | outcome [6] | outcome [7] | outcome [8] | outcome [9] | outcome [10] | outcome [11] | outcome [12] | outcome [13] | outcome [14] | outcome [15] | Potency [16]
active: Potency [19] 15.4 µM

Nc1ccn([C@@H]2O[C@H](CO)[C@@H](O)C2O)c(=O)n1 (stereo partly specified)
inactive: Potency [1] | Potency [2] | outcome [5] | outcome [18] | outcome [7] | outcome [8] | outcome [9] | outcome [10] | outcome [11] | outcome [12] | outcome [13] | outcome [14] | outcome [15] | Potency [16]
